Measurements reported in PubChem BioAssay (NCI).
This is part of a sample that, as a whole, favours compounds with a hit. Of some 79,000 tested, about 15% had one in any assay. Active and inactive are the calls of the source. Rule as the data show it: active = growth inhibition above about 70%; inactive = the rest. Where a SMILES comes first, the peptide text is derived from it. The star is where a group is joined. Boc = CC(C)(C)OC(=O)*

Assay: NCI Yeast Anticancer Drug Screen. Data for the cln2 rad14 strain (AID 165);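 also: 0% = growth equal to vehicle treated cultures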
Conditions: S. cerevisiae cln2 rad14 strain, at 50.0 µM, stronger effect = higher value
Protocol: Growth inhibition of yeast strains with defined genetic alterations is measured as a screen for potential anti-cancer activity. Selected strains with alterations in DNA damage repair or cell cycle control were exposed to compounds and growth inhibition was measured relative to vehicle treated controls. The strain used in this assay is cln2 rad14

SMILES	growth inhibition
O=C(NCCN1CCCC1)Nc1ccccc1	-47.7% (inactive)
Nc1ccc(S(=O)c2ccc(N)cc2)cc1	20.8% (inactive)
O=C(c1cccc(C(=O)N(c2ccccc2)c2ccccc2)n1)N(c1ccccc1)c1ccccc1	15.6% (inactive)
CCOC(=O)CC/C(=N/Nc1ccc(Cl)cc1[N+](=O)[O-])C(=O)OCC	-7.6% (inactive)
OCC(O)C(O)C(OC1OC(CO)C(O)C(O)C1O)C(O)CO (stereo not given)	-2.2% (inactive)
NNC(=O)CNc1cccc(Br)c1	16.9% (inactive)
CCOc1ccccc1NC(=O)C(=O)C(/C(=N/N)C(=O)OC)c1nc2ccc([N+](=O)[O-])cc2[nH]c1=O (stereo not given)	15.4% (inactive)
CC(=O)c1cc2c(cc1C(C)C)C(C)(C)C(C)CC2(C)C (stereo not given)	29.4% (inactive)
Cc1cccc2c1CCC21OC(=O)c2c1ccc1ccccc21 (stereo not given)	17.1% (inactive)
CC(=O)OC(C(=O)O)C(OC(C)=O)C(OC(C)=O)C(=O)O (stereo not given)	-5.85% (inactive)
CCN(CC)C1CS(=O)(=O)OC2=C1CSCC2 (stereo not given)	3.75% (inactive)
COc1ccc(C2=NN(C(C)=O)C(c3cc(OC)c(OC)cc3N)S2)cc1OC (stereo not given) (tested in a mixture with another compound)	19.6% (inactive)
O=c1c2cc(-c3ccccc3)sc2nc2n1N=C(c1ccccc1)CS2	21.3% (inactive)
CN(C)CCCC1(O)c2ccccc2Sc2cc(Cl)ccc21 (stereo not given)	18.6% (inactive)
Cc1cnc2[nH]c(-c3ccccc3)cc(=O)c2c1	-23.2% (inactive)
COC(=O)C(Cc1ccccc1)NC(=O)C(Cc1ccccc1)NC(=O)OC(C)(C)C (stereo not drawn) (Boc-Phe-Phe-OMe; configuration not given here)	-51% (inactive)
O=C1c2ccccc2C(=O)N1N1C(=O)C2C3CCC(O3)C2C1=O (stereo not given)	15.9% (inactive)
CCNS(=O)(=O)c1cc(C(=O)O)cc(C(=O)O)c1	-28.9% (inactive)
O=C1NC(=O)c2ccc(S)c3cccc1c23	-41.1% (inactive)
COc1cc(O)c(OC)c(O)c1C(C)=O	-19.7% (inactive)

SMILES	growth inhibition
Cc1ccc(C(C(=O)O)c2ccc(C)cc2)cc1	27.4% (inactive)
C/C(=N\N=P(c1ccccc1)(c1ccccc1)c1ccccc1)C(C)(C)C	11.9% (inactive)
N#Cc1nc(CC(=O)c2ccccc2Cl)c(CC(=O)c2ccccc2Cl)nc1C#N	25.4% (inactive)
COc1ccc(C2=NC(C)(C)CO2)cc1C	-17.9% (inactive)
Cc1ccc(-n2cc(-c3ccc(Cl)cc3)c3c2N=CN2NC(c4cccs4)=NC32)cc1 (stereo not given)	5.5% (inactive)
CCC(c1ccc(OC)cc1)c1cc2c(cc1OCC(=O)O)OCO2 (stereo not given)	53.9% (inactive)
NC(=O)Cc1[nH]ccc1C(=O)O	-18.6% (inactive)
COC(=O)CC1(O)C=CCCC1c1ccccc1 (stereo not given)	0.3% (inactive)
COc1ccc(C(=O)Nc2c(N)ncnc2N)cc1	-3.6% (inactive)
N=C1N=C(N)c2cc3c(cc21)SCCSCCCSCCS3	9.15% (inactive)
O=[N+]([O-])c1ccc(N=Nc2ccc(N(CCO)CCO)cc2)cc1	1.25% (inactive)
CCN(CC)C(=O)C1CC=CCC1C(=O)O (stereo not given)	-38.5% (inactive)
O=C(O)c1c(Cl)c(Cl)c(Cl)c(Cl)c1C(=O)Nc1cccc(C(F)(F)F)c1	-7.35% (inactive)
Cc1cccc2c1Oc1ccccc1C2N1C(=O)/C(=C/c2ccc(Cl)c(Cl)c2)SC1=S (stereo not given)	33.8% (inactive)
Clc1ccc2c(c1)-c1c3c(nn1-c1ccccc1)-c1ccccc1SC3O2 (stereo not given)	19.3% (inactive)
COC(=O)c1ccc(F)cc1	-1.45% (inactive)
CCC(C)CCC(=O)OCC(=O)c1ccc(-c2ccccc2)cc1 (stereo not given)	-13.5% (inactive)
CN1C(c2ccncc2)=NCC12CCCCC2	1.05% (inactive)
O=C(COc1cc(Cl)c(Cl)cc1Cl)Nc1ccc(N=Nc2ccccc2)cc1	-9.55% (inactive)
O=C(O)COc1ccccc1-c1ccccc1	-48.5% (inactive)
